Measurements as given in paper PMC8384837, “Expanding the binding specificity for RNA recognition by a PUF domain”.

Each sequence was assayed against PUM1 PUF domain R4-GWP (Homo sapiens, UniProt Q14671 828-1176, N971G;H972W;Q975P) (assay: yeast three-hybrid, YBZ-1, SC-Leu-His + 0.5 mM 3-AT, 4 days). Settings: tags: N-Gal4 AD-HA kept; label: inside an RPR1-promoter hybrid RNA with tandem MS2 sites; ssRNA.
How it was run: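 The interaction score is the log change in variant frequency from input to selection. Scores were computed in log2 with a pseudocount of 1 for absent variants, using Illumina sequencing of PCR-amplified repeat regions. The input came from four days on SC-Leu and the selection from four days on SC-Leu-His + 0.5 mM 3-AT. The cells were strain YBZ-1 (LexA–MS2 coat fusion, HIS3 reporter) co-expressing Pumilio-1 PUF domain libraries and matching RNA elements from a centromeric plasmid.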

Sequence	binding signal
GGCUAGAACUAGUGGAUCCCCCGGCGCCCGGCGGCUCGAGCCCGGGUAAGUGUAAAUAGUCUGCAUGCCGCCGGGCGCCAUGCCUGCAGGUCGACUCUAGAAAACAUG	6.31 log2 enrichment (interaction score)
GGCUAGAACUAGUGGAUCCCCCGGCGCCCGGCGGCUCGAGCCCGGGUAAGUGUAUAUAGUCUGCAUGCCGCCGGGCGCCAUGCCUGCAGGUCGACUCUAGAAAACAUG	7.78 log2 enrichment (interaction score)
GGCUAGAACUAGUGGAUCCCCCGGCGCCCGGCGGCUCGAGCCCGGGUAAGUGUACAUAGUCUGCAUGCCGCCGGGCGCCAUGCCUGCAGGUCGACUCUAGAAAACAUG	7 log2 enrichment (interaction score)
